From PubChem
Tau fibril FP: tau fibrillization inhibition (FP); P10636; K18 P301L tau heparin fibrillization, Alexa594 FP, 6 h; Potency, µM (titrated, usually from 57.7 µM), most hits filed as inhibitors; hit rate 0.39% among 280,000; AID 1468; also: nearly all actives have a fitted effect of over 55% in size
Target sequence (P10636 561-689 P618L limits assumed): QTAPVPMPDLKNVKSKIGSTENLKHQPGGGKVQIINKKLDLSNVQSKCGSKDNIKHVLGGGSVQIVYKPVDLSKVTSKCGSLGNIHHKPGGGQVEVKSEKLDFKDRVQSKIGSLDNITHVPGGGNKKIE
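Quantitative HTS format: compounds meet 15 uM recombinant K18 P301L tau and Alexa 594-tau tracer in 100 mM sodium acetate pH 7; 20 uM heparin triggers fibrillization at 37 C over 6 hr; FP gives the signal.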
HPGD block: HPGD (human) dehydrogenase inhibition; purified HPGD, NADH fluorescence kinetic, PGE2 substrate; Potency, µM, hits mostly inhibitors; hit rate 4.3% among 150,000; P15428; active = well fitted inhibition curve with a large enough effect, not every such curve was filed as active; inconclusive = small, poorly fitted or top-dose-only effect, or another doubt; inactive = no such curve, though single readings can be large or run the other way
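NADH formation kinetics: reaction with 30 uM PGE2 and 1 mM NAD+ (final), 20 nM enzyme, Tris-HCl pH 8 with Tween 20, after 15 min compound preincubation at room temperature. Fluorescence change, last versus first of five reads.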
NPSR antag: neuropeptide S receptor (human) antagonism, cAMP; CHO-NPSR cells, cAMP TR-FRET, antagonist mode; Q6W5P4; hit rate 1% among 220,000; Potency, µM (titrated, usually from 38.3 µM), actives largely listed as inhibitors; also: nearly all actives have a fitted effect of over 50% in size
ALDH1A1 inh: inhibitors of human aldehyde dehydrogenase 1A1; P00352; Purified ALDH1A1, NADH fluorescence, propionaldehyde substrate; AID 1030; hit rate 7.3% among 220,000; Potency, µM (series often up to 75.3 µM), hits mostly inhibitors; active = well fitted inhibition curve with a large enough effect, not every such curve was filed as active; inconclusive = small, poorly fitted or top-dose-only effect, or another doubt; inactive = no such curve, though single readings can be large or run the other way
Target sequence (P00352 whole entry, looked up): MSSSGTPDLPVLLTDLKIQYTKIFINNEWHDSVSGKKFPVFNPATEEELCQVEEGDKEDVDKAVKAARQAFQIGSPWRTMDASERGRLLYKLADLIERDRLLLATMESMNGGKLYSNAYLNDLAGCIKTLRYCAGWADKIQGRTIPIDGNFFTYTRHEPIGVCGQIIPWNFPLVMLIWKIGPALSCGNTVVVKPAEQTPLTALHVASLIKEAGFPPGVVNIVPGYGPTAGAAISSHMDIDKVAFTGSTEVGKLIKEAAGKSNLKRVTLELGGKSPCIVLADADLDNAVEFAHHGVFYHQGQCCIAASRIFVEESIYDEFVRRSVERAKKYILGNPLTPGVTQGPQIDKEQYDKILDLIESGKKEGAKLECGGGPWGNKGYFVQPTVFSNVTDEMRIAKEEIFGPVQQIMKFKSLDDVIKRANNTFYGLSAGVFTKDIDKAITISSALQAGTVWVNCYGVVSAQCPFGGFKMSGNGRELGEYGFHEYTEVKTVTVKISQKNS
Tau fluor cs: counter-screen for tau fibril formation inhibitors; tau K18 P301L Alexa594 fluorescence, heparin fibrillization; Potency, µM (highest dose often 57.7 µM); hit rate 0.93% among 280,000; AID 1463; also: nearly all actives have a fitted effect of over 55% in size
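Human tau K18 P301L (15 uM unlabeled, 0.24 uM Alexa 594-labeled) in 100 mM sodium acetate pH 7 with 20 uM heparin, 6 hr at 37 C. ThT 30 uM added, 1 hr ambient; Alexa 594 FP and total fluorescence read at 555/632 nm.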
Tau fibril ThT: tau fibrillization inhibition (ThT binding) | P10636 | recombinant tau K18 P301L (four-repeat tau fragment), heparin-induced fibrillization, ThT fluorescence | Potency, µM (series often up to 57.4 µM), hits mostly inhibitors | hit rate 2.1% among 270,000 | AID 1460; also: nearly all actives have a fitted effect of over 55% in size
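Recombinant human tau K18 fragment […] carrying P301L, 15 uM unlabeled plus 0.24 uM Alexa 594-labeled, was fibrillized with 20 uM heparin in 100 mM sodium acetate pH 7 for 6 hr at 37 C; 30 uM ThT fluorescence read after 1 hr.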
Numbers stand for hits; [ ] = another dose, or the depositor's remark. Sampled rows, rich in hits. Any-hit rate of the full collection: about 9.5%. Unless noted, calls follow the shape of the dose curve; as a rule, active = well fitted curve in the direction sought with a large enough effect; inconclusive = small, poorly fitted or top-dose-only effect, or another doubt; inactive = no such curve, though single readings can be large; an effect the other way counts as inactive or inconclusive.

Screening COc1ccc2nc(SCC(=O)N3CCCCCC3)c(C#N)cc2c1 returned Tau fibril FP inactive, HPGD block inconclusive, NPSR antag inconclusive, ALDH1A1 inh 12.6µM, Tau fluor cs inactive and Tau fibril ThT inconclusive.
CCCN(C#N)c1nc(NCC)nc(NC(C)C)n1 was read as Tau fibril FP inactive, HPGD block inactive, NPSR antag inactive, ALDH1A1 inh 10µM, Tau fluor cs inactive and Tau fibril ThT inactive.
Screening COC(=O)c1ccc(C23CC2(C(NP(=O)(c2ccccc2)c2ccccc2)c2ccccc2)C3)cc1 (stereo not drawn) returned Tau fibril FP inactive, HPGD block inactive, ALDH1A1 inh 32µM, Tau fluor cs inactive and Tau fibril ThT inconclusive.
Oc1cc2c(cc1O)[C@@H]1c3ccc(O)c(O)c3OC[C@]1(O)C2 was read as Tau fibril FP inconclusive, HPGD block 11µM, ALDH1A1 inh inactive, Tau fluor cs inconclusive and Tau fibril ThT 14µM.
Screening CCCC/C(C)=N/NC(=O)Nc1ccccc1 returned Tau fibril FP inactive, HPGD block inactive, NPSR antag inactive, ALDH1A1 inh inactive, Tau fluor cs inactive and Tau fibril ThT inactive.
`Cc1cccc(-c2nc3c4ccccc4n(Cc4cccc(Cl)c4)c(=O)n3n2)c1` gave Tau fibril FP inactive, Tau fluor cs inactive and Tau fibril ThT inactive.
Screening O=S(=O)(Nc1cc(Sc2cccc3cccnc23)c(O)c2ccccc12)c1ccc(F)cc1 returned Tau fibril FP 28.2µM, HPGD block 1.26µM, NPSR antag inactive, ALDH1A1 inh 28.2µM, Tau fluor cs 14.1µM[quencher] and Tau fibril ThT 12.6µM.
For C/C(CC1CC(COCC(C)C)OC1=O)=N\Nc1nc(-c2ccccc2)cs1 (stereo not drawn) the results were Tau fibril FP inactive, HPGD block inactive, NPSR antag inactive, ALDH1A1 inh inconclusive, Tau fluor cs inconclusive and Tau fibril ThT 18µM.
`O=C(NNc1cc(Cl)ccc1Cl)C1CCC1` gave Tau fibril FP inactive, NPSR antag inactive[7.67 µM], Tau fluor cs inactive and Tau fibril ThT inactive.
For COc1ccc(-c2nc(SCC(=O)NC3CCCC3)c(-c3ccc(F)cc3)[nH]2)cc1OC the results were Tau fibril FP inconclusive, Tau fluor cs 13µM[quencher] and Tau fibril ThT inconclusive.
CC(C)(C)OC(=O)NCCc1nnc(SCC(=O)c2ccc(Cl)cc2)o1 was read as Tau fibril FP inactive, HPGD block inactive, NPSR antag inactive, ALDH1A1 inh 13µM, Tau fluor cs inactive and Tau fibril ThT inactive.
`CN(C)CCN(C(=O)c1ccc(N2C(=O)CCC2=O)cc1)c1nc2cc3c(cc2s1)OCO3` gave Tau fibril FP inactive, NPSR antag inactive, ALDH1A1 inh 20µM, Tau fluor cs inactive and Tau fibril ThT inactive.
Screening Cc1ccc2c(c1)S/C(=C/c1ccc[n+](C)c1)N2CCO returned Tau fibril FP inactive, NPSR antag inactive, ALDH1A1 inh inactive, Tau fluor cs inactive and Tau fibril ThT inconclusive.
COc1ccc(S(=O)(=O)Nc2ccc3c(c2)CCC3)cc1 was read as Tau fibril FP inactive, NPSR antag inactive, ALDH1A1 inh inconclusive, Tau fluor cs inactive and Tau fibril ThT inactive.
For COc1cccc(-c2nnc(NC(=O)c3ccc(S(=O)(=O)N4CC(C)OC(C)C4)cc3)o2)c1 (stereo not drawn) the results were Tau fibril FP inactive, HPGD block inactive, NPSR antag inactive, ALDH1A1 inh inactive, Tau fluor cs inactive and Tau fibril ThT inactive.
Cc1ccc(C)c(CNC(=O)c2cnc3sc(N4CCCC4)nn3c2=O)c1 was read as Tau fibril FP inactive, Tau fluor cs inactive and Tau fibril ThT inactive.
O=Cc1ccc(-c2ccc(F)cc2)o1 was read as Tau fibril FP inactive, NPSR antag inactive, ALDH1A1 inh 1.41µM, Tau fluor cs inactive and Tau fibril ThT inactive.
`COC(=O)[C@@H]1CCCN1C(=O)[C@@H](C)CO` gave Tau fibril FP inactive[11.6 µM], ALDH1A1 inh inactive[13.5 µM], Tau fluor cs inactive[11.6 µM] and Tau fibril ThT inactive[11.5 µM].
For S=C(Nc1ccc(Cl)c(Cl)c1)NC1CCN(Cc2ccccc2)CC1 the results were Tau fibril FP 25µM, HPGD block inactive, NPSR antag inactive, ALDH1A1 inh inactive, Tau fluor cs inconclusive and Tau fibril ThT inactive.
For O=C(CS(=O)(=O)c1ccccc1)NC1CCCCC1 the results were Tau fibril FP inactive, NPSR antag inactive, ALDH1A1 inh inactive, Tau fluor cs inactive and Tau fibril ThT inactive.
For CNc1ccc(C(=O)c2ccccc2C(=O)O)cc1[N+](=O)[O-] the results were Tau fibril FP inactive, NPSR antag inactive, ALDH1A1 inh inactive, Tau fluor cs inactive and Tau fibril ThT inactive.
Oc1ccc(N=Cc2cc(Br)c(N3CCOCC3)o2)cc1 was read as Tau fibril FP inconclusive, HPGD block inactive, NPSR antag inactive, ALDH1A1 inh 8.91µM, Tau fluor cs inconclusive and Tau fibril ThT 3.16µM.
`CC(C)Cn1nnnc1S(=O)(=O)Cc1cccc(C#N)c1` gave Tau fibril FP inconclusive, HPGD block inactive, ALDH1A1 inh 3.55µM, Tau fluor cs inconclusive and Tau fibril ThT inconclusive.
COc1ccc(S(=O)(=O)N(C)c2ccc(C(=O)NC3CCCC3)cc2)cc1 was read as Tau fibril FP inconclusive, NPSR antag inactive, ALDH1A1 inh inactive, Tau fluor cs inactive and Tau fibril ThT inactive.
Screening COc1ccc2nc(SCC(=O)N(C)C3CCCCC3)c(C#N)cc2c1 returned Tau fibril FP inactive, HPGD block inconclusive, NPSR antag inactive, ALDH1A1 inh 25.1µM, Tau fluor cs inconclusive and Tau fibril ThT inconclusive.
Screening CCN(c1ccccc1)S(=O)(=O)c1cc(C(=O)Nc2ccccc2Cl)ccc1F returned Tau fibril FP inactive, HPGD block inactive, NPSR antag inactive, ALDH1A1 inh inactive, Tau fluor cs inactive and Tau fibril ThT inactive.
For COc1ccc2c(c1)CC(C(=O)Nc1c(C)cc(C)cc1C)CO2 (stereo not drawn) the results were Tau fibril FP inactive, Tau fluor cs inactive and Tau fibril ThT inactive.
O=[N+]([O-])c1ccc(Cl)c2cccnc12 was read as Tau fibril FP inactive, NPSR antag inactive, ALDH1A1 inh 18µM, Tau fluor cs inactive and Tau fibril ThT inactive.
